Hits are enriched below; roughly 5.3% of the tested compounds scored in any of these assays.
JMJD2A Tudor inh: JMJD2A Tudor domain (human) inhibition. AlphaScreen JMJD2A-Tudor / H3K4me3 peptide binding. O75164. 390,000 tested, 4.4% active. Potency, µM (highest dose often 114 µM), for the others: top-dose activity change, negative = inhibition, actives largely listed as inhibitors; note: potency is the fitted concentration of half-maximal effect; % is set by controls: 0 for no effect and ±100 for the full control effect; nearly all actives have a fitted effect of over 50% in size
TDP1 inh: TDP1 (human) enzyme inhibition; recombinant TDP1, AlphaScreen DNA substrate cleavage; Potency, µM (series often up to 130 µM), inactives show at the top dose activity change, negative = inhibition, usual class: inhibitors; 350,000 tested, 0.28% active; note: potency is the fitted concentration of half-maximal effect; % is set by controls: 0 for no effect and ±100 for the full control effect; nearly all actives have a fitted effect of over 40% in size
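Recombinant human Tdp1 (E. coli-expressed, 1 nM final) preincubated with compounds 15 min at room temperature, then 5'-biotin/3'-phosphotyrosine-FITC DNA substrate (15 nM final) added for 5 min. AlphaScreen beads (10 ug/ml final) added 10 min; cleavage lowers signal.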
BAZ2B inh: inhibitors of human BAZ2B bromodomain; 360,000 tested, 4.4% active; AlphaScreen BAZ2B-H3K14Ac peptide displacement; Q9UIF8; Potency, µM (highest dose often 114 µM), for the others: at the top dose activity change, negative = inhibition, actives largely listed as inhibitors; note: potency is the fitted concentration of half-maximal effect; % is set by controls: 0 for no effect and ±100 for the full control effect; nearly all actives have a fitted effect of over 60% in size
Target sequence (Q9UIF8 whole entry, looked up): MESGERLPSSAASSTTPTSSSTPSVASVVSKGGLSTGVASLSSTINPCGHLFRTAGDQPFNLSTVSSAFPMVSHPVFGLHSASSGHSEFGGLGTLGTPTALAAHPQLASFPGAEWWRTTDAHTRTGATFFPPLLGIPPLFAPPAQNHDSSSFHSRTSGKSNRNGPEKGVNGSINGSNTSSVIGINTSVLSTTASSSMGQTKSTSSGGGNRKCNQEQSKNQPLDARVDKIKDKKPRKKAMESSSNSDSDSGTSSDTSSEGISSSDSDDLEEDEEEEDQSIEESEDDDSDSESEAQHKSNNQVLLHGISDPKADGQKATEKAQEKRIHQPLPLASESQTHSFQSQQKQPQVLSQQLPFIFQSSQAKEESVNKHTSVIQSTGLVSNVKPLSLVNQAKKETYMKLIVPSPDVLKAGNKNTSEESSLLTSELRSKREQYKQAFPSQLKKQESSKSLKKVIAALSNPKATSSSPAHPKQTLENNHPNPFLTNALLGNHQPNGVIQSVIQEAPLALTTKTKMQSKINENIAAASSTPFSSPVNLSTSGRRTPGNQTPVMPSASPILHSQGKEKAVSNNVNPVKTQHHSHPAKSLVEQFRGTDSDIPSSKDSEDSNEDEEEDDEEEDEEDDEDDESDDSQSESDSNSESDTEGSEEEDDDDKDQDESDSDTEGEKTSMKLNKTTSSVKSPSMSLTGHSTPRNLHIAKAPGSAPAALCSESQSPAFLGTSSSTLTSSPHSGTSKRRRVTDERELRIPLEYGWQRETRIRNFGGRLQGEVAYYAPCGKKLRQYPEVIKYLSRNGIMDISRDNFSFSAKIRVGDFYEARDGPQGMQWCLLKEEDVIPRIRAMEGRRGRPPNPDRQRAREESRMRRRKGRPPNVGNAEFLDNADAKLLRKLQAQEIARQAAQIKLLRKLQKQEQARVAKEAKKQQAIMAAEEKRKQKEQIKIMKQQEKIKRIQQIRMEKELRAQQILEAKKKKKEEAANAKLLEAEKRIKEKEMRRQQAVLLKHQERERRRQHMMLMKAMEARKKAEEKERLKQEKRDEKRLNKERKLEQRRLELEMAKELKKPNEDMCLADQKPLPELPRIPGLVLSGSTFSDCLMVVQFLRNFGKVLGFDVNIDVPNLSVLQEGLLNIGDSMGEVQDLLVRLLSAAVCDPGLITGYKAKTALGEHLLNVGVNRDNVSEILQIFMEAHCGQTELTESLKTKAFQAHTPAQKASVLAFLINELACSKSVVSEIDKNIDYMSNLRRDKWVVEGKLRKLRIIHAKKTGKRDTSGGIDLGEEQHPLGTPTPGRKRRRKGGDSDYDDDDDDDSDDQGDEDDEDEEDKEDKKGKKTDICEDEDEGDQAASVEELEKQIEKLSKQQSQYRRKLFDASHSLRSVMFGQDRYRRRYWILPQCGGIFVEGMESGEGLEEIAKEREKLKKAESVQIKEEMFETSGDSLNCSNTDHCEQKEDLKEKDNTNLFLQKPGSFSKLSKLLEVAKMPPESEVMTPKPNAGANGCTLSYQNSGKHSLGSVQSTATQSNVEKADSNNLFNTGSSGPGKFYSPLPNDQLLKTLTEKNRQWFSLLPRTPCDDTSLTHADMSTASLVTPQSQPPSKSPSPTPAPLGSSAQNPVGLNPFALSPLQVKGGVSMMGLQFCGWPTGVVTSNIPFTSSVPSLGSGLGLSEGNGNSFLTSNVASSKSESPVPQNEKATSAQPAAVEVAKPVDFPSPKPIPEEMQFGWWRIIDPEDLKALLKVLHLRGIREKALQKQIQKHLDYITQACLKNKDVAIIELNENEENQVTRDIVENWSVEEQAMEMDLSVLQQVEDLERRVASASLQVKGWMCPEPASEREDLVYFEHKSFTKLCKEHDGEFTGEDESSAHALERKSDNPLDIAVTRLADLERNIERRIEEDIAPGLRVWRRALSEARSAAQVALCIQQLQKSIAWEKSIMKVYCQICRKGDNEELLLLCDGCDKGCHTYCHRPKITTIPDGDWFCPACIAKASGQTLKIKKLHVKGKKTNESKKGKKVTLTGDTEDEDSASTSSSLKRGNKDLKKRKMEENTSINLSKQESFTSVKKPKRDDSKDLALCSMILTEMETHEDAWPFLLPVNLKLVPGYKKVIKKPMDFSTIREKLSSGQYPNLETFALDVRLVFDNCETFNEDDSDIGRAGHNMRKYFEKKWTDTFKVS
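Complex of BAZ2B and biotin-H3K14Ac (50 nM apiece) forms over 30 min at RT, then faces library compounds up to 110 uM for another 30 min; AlphaScreen beads added, 20 min dark incubation, luminescence read.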
HP1b chromo inh: blocks HP1-beta chromodomain binding to methylated histone tails. AlphaScreen HP1-beta / biotin-H3K9me3 peptide binding. 390,000 tested, 0.56% active. P83916. Potency, µM (titrated, usually from 114 µM), for inactives: at the highest dose activity change, negative = inhibition, most hits filed as inhibitors; note: potency is the fitted concentration of half-maximal effect; nearly all actives have a fitted effect of over 70% in size
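AlphaScreen: HP1-beta (50 nM) preformed 30 min with biotin-H3(1-18)K9me3 peptide (50 nM) in PBS pH 7.4, 0.01% Tween-20. Compound added for 30 min at RT, then streptavidin donor/nickel chelate acceptor beads (10 ug/mL) for 30 min.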
CtBP-E1A blk: CtBP/E1A binding inhibition | 340,000 tested, 0.49% active | activity change, % (no concentration beside the values) | AlphaScreen GST-E1A/His-CtBP binding, 1536-well; active compounds read low; in the data active = activity change below about -65%; inconclusive = mostly about -30% to -63%; note: % is set by controls: 0 for no effect and ±100 for the full control effect
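AlphaScreen with 125 nM GST-E1A and 125 nM His-CtBP (5X stocks) in Tris pH 8.0, 300 mM NaCl, BSA, Tween 20, TCEP. Compounds preincubated 2 h at 37 deg C, then glutathione donor/nickel acceptor beads added for 1 h at 37 deg C in dark.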
Six1-Eya2 blk: inhibitors of human Six1/Eya2 interaction | Q15475+O00167 | AlphaScreen GST-Six1/His-Eya2 binding, biochemical; active compounds read low | activity change, % (test concentration not listed) | 360,000 tested, 0.56% active; in the data active = activity change below about -65%; inconclusive = mostly about -30% to -63%; note: % is set by controls: 0 for no effect and ±100 for the full control effect
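GST-Six1 + His-Eya2 (5X stock: 250/500 nM); Tris pH 8.0, 300 mM NaCl, 0.05% BSA, 0.02% Tween 20; GSH donor/Ni acceptor beads; 1 h 37 °C dark; AlphaScreen readout.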
An asterisk follows results filed as active; u = inconclusive; x = no result given; ! = not active in a repeat; [ ] = remark or other dose. Unless noted, calls come from the whole dose curve; as a rule, active = well fitted inhibition curve with a large enough effect; inconclusive = small, poorly fitted or top-dose-only effect; inactive = no such curve, though single readings can be large or run the other way.

SMILES	JMJD2A Tudor inh	TDP1 inh	BAZ2B inh	HP1b chromo inh	CtBP-E1A blk	Six1-Eya2 blk
CSC1=C(C#N)C(c2ccccc2)C(C(C)=O)=C(C)N1 (stereo unspecified)	11%	5%	-12%	60%	x	-1
CCOC(=O)c1cc(-c2ccc(OC)cc2)n(CCC(=O)Nc2nc3ccc(OCC)cc3s2)c1C	-14%	0%	0%	39%	x	x
CCCN(CCC)CCCNC(=O)C1CCC(CNS(=O)(=O)c2ccc(NC(C)=O)cc2)CC1 (stereo unspecified)	-17%	3%	6%	11%	x	x
c1cc2c(cc1C1CCCCC1)c1c3n2CCN[C@H]3CCC1	x	26%[56.1 µM]	x	x	x	x
Cc1cc(-n2c(SCC(=O)NCc3ccccc3)nc3ccsc3c2=O)ccc1Cl	-12%	0%	1%	18%	x	x
CCOCCCNCC(=O)Nc1ccc(OC(F)(F)F)cc1	40µM*	-9%	79µM*	u	5	5
Cc1ccc(Cn2c(C)c3cnn(CC(=O)N4CCN(c5ccc(F)cc5)CC4)c(=O)c3c2C)cc1	u	8%	u	11%	x	x
Cc1ccc(C)c(N2CCN(C(=O)c3cc(C)nc4c3c(C)nn4-c3ccccc3)CC2)c1	-9%	-2%	0%[57.1 µM]	45%	x	x
Cn1nc(C(=O)Nc2ccc3c(c2)OCO3)c2ccccc2c1=O	-6%	4%	1%	17%	-86*	u
COc1ccc(C)cc1NC(=O)C(=O)NCCc1csc(-c2ccc(C)cc2)n1	-13%	7%	6%	16%[57 µM]	x	x
O=C(O)C1CC(=O)N(c2ccc(F)cc2)C1 (stereo unspecified)	50µM*	0%	-1%	u	4	-1
O=C(c1ccc2c(=O)n3c(nc2c1)CCCCC3)N1CCN(c2ccc(F)cc2)CC1	-17%	5%	-16%	-11%	-13	-14
COc1cccc(NC(=O)Cn2c(=O)n(Cc3ccccc3)c(=O)c3c2c2cc(C)ccc2n3C)c1	-8%	3%	-12%	8%	x	x
COCCN(C(=O)COC(=O)c1cc2c(s1)CCC2)c1c(N)n(Cc2ccccc2)c(=O)[nH]c1=O	8.9µM*	0%[0.505 µM]	8.9µM*	-95%	-14	u
O=S(=O)(c1cccs1)N1CCN(CC(O)COC2CCCc3ccccc32)CC1 (stereo unspecified)	4µM*	-1%	50µM*	u	-1	2
CCOc1ccc(NC(=O)Nc2cc3c(cc2N2CCCCC2)n(C)c(=O)n3C)cc1	-18%	2%	16%	23%	x	x
CCC(C)Nc1nc(-c2c[nH]c3ccccc23)cs1 (stereo unspecified)	35µM*	2%	25µM*	u	26	78
CCOC(=O)c1ccc(CN(Cc2ccc(F)cc2)S(=O)(=O)c2ccc(F)c(C(=O)Nc3cc(Cl)ccc3OC)c2)cc1	-11%	8%	3%	5%	x	x
Cc1cc2c(s1)c1cnn(Cc3cccc(Cn4ncc5c6sc(C)cc6n(C)c5c4=O)c3F)c(=O)c1n2C	-21%	x	x	x	x	x
COc1ccc(N2CC(NC(=O)c3ccc(Br)o3)CC2=O)cc1 (stereo unspecified)	-18%	3%	0%	8%	x	x
Cc1[nH][nH]c(=O)c1C(c1c(C)[nH][nH]c1=O)c1cn(Cc2ccc(Cl)c(Cl)c2)c2ccccc12	50µM*	11%	28µM*	u	-11	-9
COc1ccc2c(c1)c1c(c(=O)n(-c3cccc(C)c3)c(=O)n1CC(=O)Nc1c(C)cc(C)cc1C)n2C	-2%	3%	40%	54%	x	x
Cc1cc(C(=O)C(C)Cl)c(C)n1Cc1ccco1 (stereo unspecified)	50µM*	-6%	u	u	8	-17
CC(C)CC(N)c1csc(Nc2ccccn2)n1 (stereo unspecified)	x	x	x	x	-89*	-83*
CC1(OC(=O)CCc2ccccc2)C(=O)C=C2C=C3CCCN3C=C2C1=O (stereo unspecified)	56µM*	4.5µM*!	56µM*	-9%	-5	-4
Cn1c(N)c(C(=O)COC(=O)C2(c3ccc(Cl)cc3)CCCC2)c(=O)n(C)c1=O	3.2µM*	4%	-6%	-6%	3	-2
CC(NCC(O)COc1ccc2ccccc2c1)c1ccccc1 (stereo unspecified)	0.79µM*	x	50µM*	45µM*	-6	-1
COCCn1c(SCC(=O)NC(=O)NC(C)(C)C)nc2ccccc21	-11%	2%	2%	27%	5	1
Cc1ccc2c(CC(=O)Nc3c(C(=O)c4ccc(F)cc4)oc4ccccc34)coc2c1	-6%	-7%	-4%	58%	x	x

Assay outcomes (PubChem BioAssay)
